From PubChem BioAssay AID2599 (Sanford-Burnham Center for Chemical Genomics, 2010)
Hit rate of the full screen: of about 330,000 compounds, about 5,800 (1.8%) were called active. This is one part of a sample in which actives are shown more often than they occur.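 Rule for the calls: active = inhibition above about 50% at the single tested dose (limit read from the data); inactive = the rest.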

Molecular target: Sentrin-specific protease 6 (Homo sapiens) (UniProt Q9GZR1)
Assay: inhibition of human SENP6 catalytic domain – biochemical, luminescence, uHTS, primary screen (AID 2599);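 note: plate controls were DMSO wells with enzyme for no effect and DMSO wells lacking enzyme for full effect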
Details: Recombinant SENP6 catalytic domain, aminoluciferin luminescence; at 10 µM; hits give high values

Chain of Sentrin-specific protease 6 (Homo sapiens) (Q9GZR1 628-1112 limits assumed): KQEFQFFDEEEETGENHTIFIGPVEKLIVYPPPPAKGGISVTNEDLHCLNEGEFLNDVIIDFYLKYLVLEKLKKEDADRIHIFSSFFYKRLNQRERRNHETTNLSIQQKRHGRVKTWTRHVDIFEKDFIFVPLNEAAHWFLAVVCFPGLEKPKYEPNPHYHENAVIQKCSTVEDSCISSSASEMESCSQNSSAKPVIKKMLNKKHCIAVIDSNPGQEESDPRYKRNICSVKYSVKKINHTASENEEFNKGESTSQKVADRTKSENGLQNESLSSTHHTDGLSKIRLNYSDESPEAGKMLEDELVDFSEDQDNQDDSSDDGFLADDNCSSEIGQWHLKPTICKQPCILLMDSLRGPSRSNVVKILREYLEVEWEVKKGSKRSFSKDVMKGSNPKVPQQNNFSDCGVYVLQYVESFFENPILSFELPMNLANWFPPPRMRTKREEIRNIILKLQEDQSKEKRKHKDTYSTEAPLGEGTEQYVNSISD

inhibition, active:
CC1=NN(C(N)=S)C(=O)C1N=Nc1cc(Cl)ccc1Cl (configuration not stated) 67.7%, CC1=CC(=C(C#N)c2nc3ccccc3s2)C=C(C)N1c1ccc(F)cc1F 63.9%, CC[N+](C)(CC)CCC[n+]1c(-c2ccccc2)c2cc(N)ccc2c2ccc(N)cc21 89.2%, O=C(Nc1nnc(C2CC2)s1)c1ccccn1 69.2%, CC(OC(=O)c1ccc2ccccc2n1)C(=O)c1ccccc1 (configuration not stated) 65.8%, Cc1cc(C(=O)Nc2nnc(C3CC3)s2)c(C)s1 76.1%, O=C(Nc1ccc(C(=O)O)c(O)c1)c1ccccc1 83.4%, O=c1c2cc(-c3ccccc3)sc2nc2n1N=C(c1cccs1)CS2 73.2%, Oc1ccccc1-c1cc(-c2ccc(Cl)cc2)n[nH]1 89.2%, Cc1ccc(OC(=O)c2cc3ccccc3o2)cc1 72.6%, COc1ccc2nc(Nc3nc4cc5c(cc4s3)OCCO5)sc2c1 70.8%, CCOc1ccc2nc(C(=O)N3CCCC(C)C3)sc2c1 (configuration not stated) 70.8%, Cc1csc(SCC(=O)Nc2sccc2C#N)n1 88.2%, Cc1ccc(S(=O)(=O)C(C#N)c2nc3ccccc3nc2N2CCCC2)cc1C (configuration not stated) 75.9%

inhibition, inactive:
Cc1nc2nc(CSc3nc4ccccc4s3)cc(=O)n2[nH]1 -34.9%, CCOC(=O)c1ccc(Nc2cc(C)nc3nc(C)nn23)cc1 3.17%, CCCCN(CC)C(=O)C1CCCN(S(=O)(=O)c2cccc3nsnc23)C1 (configuration not stated) 8.83%, CCCc1ccc(OCCNC(=O)c2ccccc2Br)cc1 14.6%, CCc1ccc(-c2cc(C(=O)NCc3ccco3)c3ccccc3n2)s1 -10.2%, Cc1ccc(/C=N/NC(=O)c2sccc2OCc2ccc(F)cc2)cc1 -36.4%, COC(=O)CCSc1nccn1Cc1ccccc1 -11%, Cc1ccc2cccc(S(=O)(=O)N3CCN(c4ccccc4F)CC3)c2n1 -3.25%, COc1ccc2nc(NC(=O)[C@@H]3CCCN3C(=O)c3cccs3)sc2c1 4.51%, O=C(N/N=C/c1ccc(Cl)c(Cl)c1)c1ccc2nc[nH]c2c1 -7.64%, COc1cccc(N2C(=O)CC(N3CCc4ccccc4C3)C2=O)c1 (configuration not stated) 0.083%, Cn1cc[n+](C)c1COc1ccc(C=O)cc1 -1.65%, CNC(=S)Nc1ccc([N+](=O)[O-])cc1 -24.9%, Cc1cc2nc(-c3ccc(NC(=O)c4cccnc4)cc3)oc2cc1C -15%, Cc1c(NC(=O)C(C)OC(=O)c2ccccc2O)c(=O)n(-c2ccccc2)n1C (configuration not stated) -6.6%, COc1ccc2[nH]c(C(=O)Nc3ccccc3Cl)cc2c1 -36%, COc1ccc(/C=N/OCC(=O)N(Cc2ccccc2)c2ccccc2C(=O)O)cc1 -17.2%, Cc1cccc(NC(=O)c2cc(N3C(=O)CCC3=O)ccc2Cl)n1 -4.72%, CCOc1ccc(-n2c(SCC(N)=O)nnc2-c2ccco2)cc1 -12.9%, CCCCCC(O)c1cccc(OCc2ccc3ccccc3n2)c1 (configuration not stated) 23%, O=c1ccc(S(=O)(=O)N2CCCC2)cn1Cc1nc(-c2ccccc2)no1 -10.4%, Cc1ccc(NC(=S)N(CCCN2CCCC2)Cc2cccn2Cc2ccc(Cl)cc2)cc1 -18%, CCn1c(SCC(=O)Nc2cccc(F)c2)nnc1-c1cc2cc(Br)ccc2o1 -0.574%, Cc1cccc(OCC(=O)Nc2ccc(C(=O)O)cc2NC(=O)COc2cccc(C)c2)c1 10.8%, COc1ccccc1CN(C)C(=O)c1cc2ccccc2o1 -15.1%, CC(C)C(NC(=O)c1cccc(S(=O)(=O)N2CCOCC2)c1)C(=O)NCCc1ccccn1 (configuration not stated) 0.86%, COc1cc(OC)c(NC(=O)C2CCCN2C(=O)OCc2ccccc2)cc1Cl (configuration not stated) -8.31%, Cn1c2ccccc2c2cc(/C=C(\NC(=O)c3ccccc3)C(=O)NCC(=O)O)ccc21 -6.28%, COc1ccc(CNC(=O)COC(=O)c2c(C)nn(-c3ccccc3)c2C)cc1OC -8.11%, CCn1nnnc1SCC(=O)c1ccc(C)cc1C 16%, Cc1noc(/C=C/c2ccco2)c1S(=O)(=O)N1CCC(C(=O)N2CCc3ccccc32)CC1 -4.32%, CCN(CC)c1ccc(C(=O)OCC(=O)c2ccco2)cc1 -14.3%, CCCCCc1ccc(-c2cn(Cc3ccc4ccccc4c3)nn2)cc1 -16.8%, O=C(Nc1cccc(NC(=O)c2cccc(F)c2)c1)c1ccccc1 -18.8%, COc1cc(OC)cc(-c2nc(=S)n3ccsc3n2)c1 -9.64%, O=C(Nc1ccnn1C1CCN(Cc2cccc(OCCO)c2)CC1)C1CCCC1 -17.8%, C=CCOc1ccc(C2/C(=C(\O)c3c(C)[nH]c(C(=O)OC)c3C)C(=O)C(=O)N2CCN(C)C)cc1 (configuration not stated) 9.74%, CCCCCC(O)(CCN1CCCCC1)c1ccccc1 (configuration not stated) 5.63%, Cc1cccc(OCCC(=O)Nc2ccccc2C(N)=O)c1 -32.4%, Cc1cccc(Nc2ccccc2C(=O)NCc2ccco2)c1C 2.61%, Cc1ccc(S(=O)(=O)N(C)CC(=O)OCC(=O)N2CC(=O)Nc3ccccc32)cc1 -8.14%, O=C(c1ccc(OC2CCN(C/C=C/c3ccc(F)cc3)CC2)cc1)N1CCCCC1 0.618%, O=C(Nc1cccc2cccnc12)c1cccc(Cl)c1 38.9%, Cc1nn(CC(=O)Nc2ccc(F)cc2)c(=O)c2ccccc12 -16.4%, O=C(CCC(=O)n1ncc2ccccc21)NCc1ccccc1Cl 15.9%, COc1cc(/C=C/C(=O)OCC(=O)NC(=O)NCc2ccccc2)ccc1OCC#N -0.36%, Cc1cc(C)n2nc(C(=O)Nc3cccc(S(=O)(=O)N4CCOCC4)c3)nc2n1 -2.51%, COC(=O)c1ccccc1NC(=O)C1CCN(S(=O)(=O)c2cc(OC)ccc2OC)CC1 -0.874%
